# From PubChem BioAssay (NCATS)
# Inconclusive results are not listed. Calls of active or inactive are those of the source. Unless noted, the call rests on the fitted dose curve; in most records, active means well fitted curve in either direction with a large enough effect (not every such curve was filed as active); inconclusive means small, poorly fitted or top-dose-only effect, or another doubt; inactive means flat fitted curve, though single readings scatter.
# What was measured:
# [1] = biological target: Lysosomal acid glucosylceramidase (Homo sapiens) (UniProt P04062); experiment: Glucocerebrosidase-p2 (AID 348; in the data active means potency below about 10 µM; further: potency means the concentration at half of the fitted maximal effect); conditions: purified GBA, blue fluorogenic substrate, 40 min
# In short: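 Normal human glucocerebrosidase (0.2 nM) with blue fluorogenic substrate (80 uM final) in citrate/phosphate pH 5.9 with 10mM sodium taurocholate, 0.01% tween-20; 40 min RT, NaOH/glycine stop; fluorescence Ex 365/Em 440; AC50 from a titration from 0.6 nM upwards.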
# [2] = AP1 Signaling Pathway (AID 357); conditions: ME-180 AP-1-bla reporter, EGF-induced, beta-lactamase ratio, 5 h; at 7.69 µM (top of the series) unless noted; further: on the % scale 0 is the no-effect control and ±100 the full control effect
# In short: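 ME-180 cells with beta-lactamase reporter under AP-1 response element, stimulated with EC50 EGF; compounds tested in titration series, 5 h at 37 °C. CCF4 substrate added 2.5 h at room temperature; 460/530 nm emission ratio gave %activity and AC50.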
# [3] = biological target: Cytochrome P450 1A2 (Homo sapiens) (UniProt P05177); experiment: p450-cyp1a2 (AID 410; calls by dose curve; further: potency means the concentration at half of the fitted maximal effect;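 on activity change, negative = inhibition: -100% = full effect of reference inhibitor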); conditions: recombinant CYP1A2, luciferin-ME demethylation, luminescence; series mostly up to 57 µM
# In short: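 O-Demethylation of luciferin 6' methyl ether by human CYP1A2 is monitored as luciferase luminescence. Substrate sits at Km (100uM); enzyme is 20nM. Values are scaled to 57 uM furafylline as maximal inhibition.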
# [4] = NFAT Signaling Pathway (AID 444); conditions: Jurkat NFAT-bla M1, carbachol, beta-lactamase ratio, 5 h; at 7.69 µM (top of the series) unless noted;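 further: carbachol stimulus at about its EC50 of 1 µM final; on the % scale 0 is the no-effect control and ±100 the full control effect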
# In short: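 Jurkat cells carrying an NFAT-driven β-lactamase reporter and co-transfected muscarinic M1 receptor were treated with compound plus carbachol (1 uM final, an EC50 level) for 5 h at 37 °C. CCF4 loading followed for 1 h at RT; 460/530 nm ratio gave %activity.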
# [5] = Stat Signaling Pathway (AID 446); conditions: ME-180 (cervical carcinoma) SIE beta-lactamase reporter, IL-6 stimulated, 5 h; at 7.69 µM (top of the series) unless noted;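 further: ME-180 cervical cancer cells given 40 pM IL-6 alongside compound; SIE-controlled beta-lactamase reporter measured as 460/530 nm FRET emission ratio; on the % scale 0 is the no-effect control and ±100 the full control effect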
# In short: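 FRET read-out (405 nm excitation, 460/530 nm emission) of a beta-lactamase reporter under a STAT-inducible element in ME-180 cervical carcinoma cells. Cells with compound receive 40 pM IL-6 for 5 h. Values are normalised to AC90 stimulation and AC90 JAK-inhibitor controls.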
# [6] = biological target: Glucocorticoid receptor (Homo sapiens) (UniProt P04150); experiment: GR-GFP Redistribution (AID 450;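 active means compounds whose dose series gives a full or clear partial fitted curve of increased nuclear translocation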; further: potency means the concentration at half of the fitted maximal effect); conditions: U2OS GR-GFP nuclear translocation, laser cytometry, 2 h
# [7] = biological target: Glucocorticoid receptor (Homo sapiens) (UniProt P04150); experiment: GR-EFC Redistribution (AID 451; calls by dose curve; further: potency means the concentration at half of the fitted maximal effect); conditions: CHO-K1 GR-EFC translocation, beta-gal luminescence, 2 h
# In short: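 CHO-K1 cells stably expressing nuclear-localized β-gal enzyme acceptor and GR fused C-terminally to the enzyme donor fragment; ligand-driven nuclear translocation restores β-gal by complementation. Compounds titrated up to 46 uM final, 2 h at 37 °C; luminescence read.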
# [8] = biological target: Mitogen-activated protein kinase 10 (Mus musculus) (UniProt Q61831); experiment: JNK3 AlphaScreen Assay (AID 530); conditions: JNK3 lysate, c-Jun phosphorylation; series mostly up to 57.1 µM;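 further: kinase came from lysate of stimulated human HepG2 cells; signal reports phosphorylation of biotinylated GST-cJun 1-79 at Ser73 with 10 µM ATP; on the % scale 0 is the no-effect control and ±100 the full control effect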
# In short: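 Phosphorylation of biotinylated GST-cJun(1-79) at Ser73 is measured by AlphaScreen proximity luminescence. Enzyme is JNK3 in HepG2 lysates activated with interleukin-1beta and tumor necrosis factor alpha; ATP is 10 uM final.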
# [9] = biological target: Cytochrome P450 3A4 (Homo sapiens) (UniProt P08684); experiment: qHTS Assay for Inhibitors and Substrates of Cytochrome P450 3A4 (AID 884; active means well fitted curve in the direction sought with a large enough effect; an effect the other way counts as inactive or inconclusive; further: nearly all actives have a fitted effect of over 50% in size; further: potency means the concentration at half of the fitted maximal effect); conditions: recombinant CYP3A4, Luciferin-PPXE luminescence; series mostly up to 57.1 µM
# In short: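 Luminescent readout of luciferin produced by CYP3A4 (20 nM) dealkylation of Luciferin-PPXE, 25 uM (its KM). NADPH-driven reaction ran 60 min at RT after 10 min compound preincubation; data scaled to 57 uM ketoconazole as 100% inhibition.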
# [10] = biological target: Cytochrome P450 3A4 (Homo sapiens) (UniProt P08684); experiment: qHTS Assay for Activators of Cytochrome P450 3A4 (AID 885; active means well fitted curve in the direction sought with a large enough effect; an effect the other way counts as inactive or inconclusive; further: nearly all actives have a fitted effect of over 65% in size); conditions: recombinant CYP3A4, Luciferin-PPXE luminescence, 60 min; series mostly up to 57.1 µM
# In short: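 Luminescent readout of luciferin formed from 25 uM Luciferin-PPXE (KM level) by 20 nM CYP3A4 in 200 mM KPO4, with 60 min NADPH-driven reaction at room temperature after 10 min compound exposure. Ketoconazole (57 uM) defined 100% inhibition.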
# [11] = Confirmation and Secondary Assay for Modulators of Hemoglobin Beta Chain Splicing at IVS2 654 locus (AID 910; active means well fitted curve in the direction sought with a large enough effect; an effect the other way counts as inactive or inconclusive;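 further: per-well total GFP intensity by laser scanning cytometry after 2-day treatment; % of control where 0% means no effect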); conditions: HeLa EGFP-654 splicing reporter, GFP fluorescence, 48 h; series mostly up to 38.3 µM
# In short: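 HeLa cells stably carrying EGFP interrupted by mutant beta-globin IVS2-654 intron (CMV-driven) were treated with compound for 2 days at 37C; corrected splicing was scored as total peak GFP intensity per well (488 nm excitation, 500-520 nm emission).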
# [12] = Confirmation and Secondary Assay for Modulators of Hemoglobin Beta Chain Splicing at IVS2 705 locus (AID 930; active means well fitted curve in the direction sought with a large enough effect; an effect the other way counts as inactive or inconclusive;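 further: HeLa cells stably expressing the EGFP-705 splicing reporter; GFP fluorescence per well restored by corrected splicing of the IVS2-705 intron in EGFP; % of control where 0% means no effect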); conditions: HeLa EGFP-705 splicing reporter, GFP fluorescence, 48 h; series mostly up to 38.3 µM
# In short: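 First, HeLa EGFP-705 cells are seeded at 500/well in Optimem with 2% FCS and left overnight. Next, compound or DMSO is added for 2 days. Finally wells are laser-scanned and total peak GFP intensity scored.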
# [13] = qHTS Assay for Lipid Storage Modulators (AID 1519; calls by dose curve); conditions: Drosophila S3 cells, BODIPY lipid droplet/cell ratio, laser cytometry, cells loaded with oleic acid; for activity change, negative = inhibition: at 57.5 µM (top of the series)
# In short: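 Cells seeded at 5,000 per well were treated with compounds over a concentration series and loaded with oleic acid (400 uM, as added). Lipid droplet fluorescence (488 nm excitation, 500-530 nm channel) was read by laser-scanning cytometry and normalized to 20 uM Triacsin C.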
# [14] = biological target: Cytochrome P450 2C19 (Homo sapiens) (UniProt P33261); experiment: qHTS Assay for Inhibitors and Substrates of Cytochrome P450 2C19 (AID 899; active means well fitted curve in the direction sought with a large enough effect; an effect the other way counts as inactive or inconclusive; further: potency means the concentration at half of the fitted maximal effect; nearly all actives have a fitted effect of over 60% in size); conditions: recombinant CYP2C19, luciferin-H EGE luminescence; series mostly up to 57.1 µM
# In short: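 Human CYP2C19 (5nM) with Luciferin-H EGE at 10uM (its KM) in 50mM KPO4 was preincubated with compound for 10 min at 37C. NADPH regeneration started a 60 min 37C reaction. Luciferin was read by luminescence, normalized to 57uM ketoconazole.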
# [15] = biological target: 3',5'-cyclic-AMP phosphodiesterase 4B (Homo sapiens) (UniProt Q07343); experiment: qHTS Assay for Inhibitors of PDE-IV (AID 607; active means well fitted activation curve with a large enough effect in the main read-out, with a control signal flat, not every such curve was filed as active; further: % of control where 0% means no effect); conditions: HEK293 ACTOne CNG channel cells, membrane potential fluorescence; series mostly up to 22.9 µM
# In short: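 Cell-based read-out of cAMP via a modified cyclic nucleotide-gated channel and membrane potential dye (535/590 nm) in HEK293 cells expressing PDE4 endogenously. Compounds tested up to 22.9 uM final; 100 uM RO 20-1724 reference.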
# [16] = biological target: Ubiquitin carboxyl-terminal hydrolase 1 (Homo sapiens) (UniProt O94782); experiment: Inhibitors of USP1/UAF1: Pilot qHTS (AID 504865; active means well fitted curve in the direction sought with a large enough effect; an effect the other way counts as inactive or inconclusive;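 further: rhodamine fluorescence freed from ubiquitin-rhodamine substrate followed over time; top concentration of the series differs between compounds; on the % scale 0 is the no-effect control and ±100 the full control effect; nearly all actives have a fitted effect of over 35% in size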); conditions: purified USP1/UAF1, Ub-rhodamine cleavage fluorescence; series mostly up to 54.9 µM
# In short: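 Enzyme-free wells gave the negative control, while test wells held 1nM USP1/UAF1 preincubated with compound for 15 min at room temperature. Ub-Rho at 150nM final started the reaction, and fluorescence at 480/540 nm was recorded kinetically.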
# [17] = measured here: cell count channel max response
# [18] = measured here: lipid channel max response
# Sequence of Lysosomal acid glucosylceramidase (Homo sapiens) (P04062 whole entry, looked up): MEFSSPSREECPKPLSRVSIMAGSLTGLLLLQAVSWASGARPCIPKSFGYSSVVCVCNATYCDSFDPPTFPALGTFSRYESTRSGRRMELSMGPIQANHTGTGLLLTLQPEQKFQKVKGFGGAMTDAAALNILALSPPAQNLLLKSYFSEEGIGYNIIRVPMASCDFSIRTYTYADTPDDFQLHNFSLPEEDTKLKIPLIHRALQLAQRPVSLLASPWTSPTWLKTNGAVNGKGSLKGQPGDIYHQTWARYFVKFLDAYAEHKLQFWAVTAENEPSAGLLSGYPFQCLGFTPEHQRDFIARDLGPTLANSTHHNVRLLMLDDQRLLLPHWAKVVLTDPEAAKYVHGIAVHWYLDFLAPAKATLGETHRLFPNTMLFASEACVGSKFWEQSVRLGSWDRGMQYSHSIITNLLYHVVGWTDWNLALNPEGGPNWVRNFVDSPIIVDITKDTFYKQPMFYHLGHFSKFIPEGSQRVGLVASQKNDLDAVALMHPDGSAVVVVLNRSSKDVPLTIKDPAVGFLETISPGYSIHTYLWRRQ
# Sequence of 3',5'-cyclic-AMP phosphodiesterase 4B (Homo sapiens) (Q07343 whole entry, looked up): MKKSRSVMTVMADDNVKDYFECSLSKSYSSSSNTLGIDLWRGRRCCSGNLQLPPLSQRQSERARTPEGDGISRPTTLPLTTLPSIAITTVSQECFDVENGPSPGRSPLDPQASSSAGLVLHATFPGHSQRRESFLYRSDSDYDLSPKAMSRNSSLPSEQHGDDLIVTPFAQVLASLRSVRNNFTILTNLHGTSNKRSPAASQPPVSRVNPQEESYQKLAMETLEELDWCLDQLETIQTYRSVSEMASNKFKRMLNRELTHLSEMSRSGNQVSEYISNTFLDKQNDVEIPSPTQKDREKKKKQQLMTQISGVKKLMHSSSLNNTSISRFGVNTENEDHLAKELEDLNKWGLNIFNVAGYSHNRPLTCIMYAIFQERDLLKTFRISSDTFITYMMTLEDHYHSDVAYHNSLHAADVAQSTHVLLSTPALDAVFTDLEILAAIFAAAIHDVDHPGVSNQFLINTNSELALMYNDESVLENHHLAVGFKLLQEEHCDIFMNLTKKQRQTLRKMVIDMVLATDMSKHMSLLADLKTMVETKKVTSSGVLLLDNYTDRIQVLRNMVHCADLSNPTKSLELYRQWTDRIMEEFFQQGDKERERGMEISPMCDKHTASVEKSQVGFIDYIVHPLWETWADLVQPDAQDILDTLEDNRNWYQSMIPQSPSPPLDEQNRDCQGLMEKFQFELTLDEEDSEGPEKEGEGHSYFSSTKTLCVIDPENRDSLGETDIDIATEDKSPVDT
# Sequence of Glucocorticoid receptor (Homo sapiens) (P04150 whole entry, looked up, the tested form may be a part): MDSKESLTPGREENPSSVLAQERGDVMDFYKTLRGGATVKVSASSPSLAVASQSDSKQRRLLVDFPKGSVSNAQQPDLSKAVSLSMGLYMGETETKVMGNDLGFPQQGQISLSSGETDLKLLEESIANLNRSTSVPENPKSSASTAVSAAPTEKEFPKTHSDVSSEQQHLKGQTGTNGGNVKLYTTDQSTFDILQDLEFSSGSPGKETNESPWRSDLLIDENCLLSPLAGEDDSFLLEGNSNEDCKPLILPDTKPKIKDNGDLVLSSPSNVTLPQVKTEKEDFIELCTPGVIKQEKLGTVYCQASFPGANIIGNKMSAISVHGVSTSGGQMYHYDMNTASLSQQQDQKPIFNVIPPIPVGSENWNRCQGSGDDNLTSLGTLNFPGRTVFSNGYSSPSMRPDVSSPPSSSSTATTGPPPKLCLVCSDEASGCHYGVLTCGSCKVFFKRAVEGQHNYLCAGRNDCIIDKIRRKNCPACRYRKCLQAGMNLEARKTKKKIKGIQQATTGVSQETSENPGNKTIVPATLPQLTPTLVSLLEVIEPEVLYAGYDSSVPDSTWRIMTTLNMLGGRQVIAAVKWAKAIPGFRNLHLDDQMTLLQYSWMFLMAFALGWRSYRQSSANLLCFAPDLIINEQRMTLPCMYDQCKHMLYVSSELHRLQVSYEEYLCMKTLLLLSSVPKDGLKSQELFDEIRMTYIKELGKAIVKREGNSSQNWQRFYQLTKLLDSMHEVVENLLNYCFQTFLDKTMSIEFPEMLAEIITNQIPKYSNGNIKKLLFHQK
# Sequence of Cytochrome P450 1A2 (Homo sapiens) (P05177 whole entry, looked up): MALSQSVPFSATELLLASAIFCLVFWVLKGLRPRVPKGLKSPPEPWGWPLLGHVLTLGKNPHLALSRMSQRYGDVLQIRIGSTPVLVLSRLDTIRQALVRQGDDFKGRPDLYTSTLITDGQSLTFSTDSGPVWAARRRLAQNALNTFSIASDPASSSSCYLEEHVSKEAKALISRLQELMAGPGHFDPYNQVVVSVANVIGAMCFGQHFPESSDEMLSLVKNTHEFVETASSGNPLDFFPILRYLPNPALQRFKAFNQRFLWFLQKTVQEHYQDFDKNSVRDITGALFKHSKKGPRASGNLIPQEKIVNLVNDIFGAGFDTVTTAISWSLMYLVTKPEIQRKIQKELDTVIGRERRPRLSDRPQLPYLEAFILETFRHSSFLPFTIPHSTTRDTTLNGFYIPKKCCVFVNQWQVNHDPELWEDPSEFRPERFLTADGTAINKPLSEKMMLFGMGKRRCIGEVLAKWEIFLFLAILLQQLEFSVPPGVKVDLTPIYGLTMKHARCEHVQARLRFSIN
# Sequence of Cytochrome P450 3A4 (Homo sapiens) (P08684 whole entry, looked up): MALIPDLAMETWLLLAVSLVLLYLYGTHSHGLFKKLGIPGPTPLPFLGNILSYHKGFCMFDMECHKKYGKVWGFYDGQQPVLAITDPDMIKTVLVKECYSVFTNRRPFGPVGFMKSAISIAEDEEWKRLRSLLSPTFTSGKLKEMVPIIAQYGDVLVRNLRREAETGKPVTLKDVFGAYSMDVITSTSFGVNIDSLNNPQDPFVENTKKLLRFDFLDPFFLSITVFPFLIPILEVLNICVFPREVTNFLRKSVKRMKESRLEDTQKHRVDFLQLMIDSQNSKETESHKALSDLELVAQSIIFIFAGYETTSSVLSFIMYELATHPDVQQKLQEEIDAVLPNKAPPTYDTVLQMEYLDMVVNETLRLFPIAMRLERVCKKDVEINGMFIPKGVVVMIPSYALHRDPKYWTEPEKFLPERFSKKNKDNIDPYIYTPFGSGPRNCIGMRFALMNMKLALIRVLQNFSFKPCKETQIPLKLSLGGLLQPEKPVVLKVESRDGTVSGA
# Sequence of Cytochrome P450 2C19 (Homo sapiens) (P33261 whole entry, looked up): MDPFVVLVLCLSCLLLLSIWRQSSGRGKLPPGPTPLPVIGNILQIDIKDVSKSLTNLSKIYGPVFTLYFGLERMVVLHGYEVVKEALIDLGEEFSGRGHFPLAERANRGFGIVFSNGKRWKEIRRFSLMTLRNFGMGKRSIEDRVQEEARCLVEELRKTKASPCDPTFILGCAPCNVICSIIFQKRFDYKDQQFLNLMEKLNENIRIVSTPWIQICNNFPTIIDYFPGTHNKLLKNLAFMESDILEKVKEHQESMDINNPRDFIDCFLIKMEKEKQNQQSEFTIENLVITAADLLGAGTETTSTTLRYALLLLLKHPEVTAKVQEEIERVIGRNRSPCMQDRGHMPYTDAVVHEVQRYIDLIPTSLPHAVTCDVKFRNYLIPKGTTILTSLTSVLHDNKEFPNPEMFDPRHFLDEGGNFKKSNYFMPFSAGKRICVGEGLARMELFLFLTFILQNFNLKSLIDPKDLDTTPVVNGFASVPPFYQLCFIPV
# Sequence of Ubiquitin carboxyl-terminal hydrolase 1 (Homo sapiens) (O94782 whole entry, looked up): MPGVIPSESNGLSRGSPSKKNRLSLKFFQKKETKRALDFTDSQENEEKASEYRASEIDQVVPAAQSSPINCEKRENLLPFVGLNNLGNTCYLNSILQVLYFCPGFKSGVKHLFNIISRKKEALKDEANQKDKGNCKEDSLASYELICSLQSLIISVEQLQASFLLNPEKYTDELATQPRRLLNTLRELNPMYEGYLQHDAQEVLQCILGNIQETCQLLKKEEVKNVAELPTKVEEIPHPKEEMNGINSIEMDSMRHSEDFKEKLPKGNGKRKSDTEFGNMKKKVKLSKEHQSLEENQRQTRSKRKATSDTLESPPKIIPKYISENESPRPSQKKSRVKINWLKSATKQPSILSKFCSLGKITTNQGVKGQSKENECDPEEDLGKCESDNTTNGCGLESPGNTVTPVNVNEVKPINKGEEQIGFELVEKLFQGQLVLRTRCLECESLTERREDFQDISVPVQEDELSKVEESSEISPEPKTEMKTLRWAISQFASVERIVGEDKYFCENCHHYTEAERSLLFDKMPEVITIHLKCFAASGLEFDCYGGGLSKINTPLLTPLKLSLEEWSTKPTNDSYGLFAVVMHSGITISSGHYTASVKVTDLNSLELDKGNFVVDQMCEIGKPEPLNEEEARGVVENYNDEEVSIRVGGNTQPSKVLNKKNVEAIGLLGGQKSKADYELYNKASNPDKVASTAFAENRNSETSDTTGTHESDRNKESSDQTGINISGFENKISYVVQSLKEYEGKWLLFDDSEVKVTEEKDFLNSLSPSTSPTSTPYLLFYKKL
SMILES,Potency [1],"activity change, negative = inhibition [2]",Potency [3],"activity change, negative = inhibition [4]","activity, negative = inhibition [5]",Potency [6],Potency [7],Potency [8],Potency [9],Potency [10],Potency [11],outcome [12],"activity change, negative = inhibition [13]","max response [13, 17] [%]","max response [13, 18] [%]",Potency [14],Potency [15],Potency [16]
Cc1cccc(CNc2ncncc2-c2ccccc2C(F)(F)F)c1,> 11.4 µM (inactive),-9.35% (inactive),12.6 µM (active),-6.75% (inactive),-0.642% (inactive),> 46 µM (inactive),> 46 µM (inactive),inactive,0.0794 µM (active),inactive,inactive,inactive,4.45% (inactive),-2.27,3.62,–,–,–
COc1ccccc1-c1ccc2ncnc(N(C)C)c2c1,> 11.4 µM (inactive),-19.5% (inactive),1.26 µM (active),-2.93% (inactive),-12.7% (inactive),> 46 µM (inactive),> 46 µM (inactive),inactive,5.01 µM (active),inactive,inactive,inactive,4.68% (inactive),-12.6,-7.7,0.501 µM (active),–,–
Cc1cccc(CNc2nc(-c3cccc(NS(C)(=O)=O)c3)nc3ccccc23)c1,> 11.4 µM (inactive),-27.3% (inactive),15.8 µM (active),-6.18% (inactive),-23% (inactive),> 46 µM (inactive),> 46 µM (inactive),inactive,5.01 µM (active),inactive,–,inactive,1.31% (inactive),-11.9,-11.1,–,–,–
N#Cc1cccc(-c2nc(Nc3ccncc3)c3ccccc3n2)c1,2.09 µM (active),-0.676% (inactive),0.631 µM (active),-19.2% (inactive),8.07% (inactive),> 46 µM (inactive),> 46 µM (inactive),inactive,–,inactive,inactive,inactive,5.79% (inactive),4.98,11.4,–,inactive,–
COc1ccc2[nH]cc(CCNc3ncncc3-c3ccccc3CN(C)C)c2c1,> 11.4 µM (inactive),-7.44% (inactive),20 µM (active),-7.95% (inactive),0.332% (inactive),> 46 µM (inactive),> 46 µM (inactive),inactive,0.631 µM (active),inactive,inactive,inactive,2.99% (inactive),-0.105,4.99,–,–,inactive
Cc1ccccc1-c1nc(-n2ccnc2)c2ccccc2n1,> 11.4 µM (inactive),-12.3% (inactive),0.316 µM (active),-10.1% (inactive),0.874% (inactive),> 46 µM (inactive),> 46 µM (inactive),inactive,0.398 µM (active),inactive,–,inactive,5.99% (inactive),-6.87,-2.77,5.01 µM (active),–,–
Cn1cccc1C(=O)N1CCC2(CCN(C(=O)Nc3ccccc3)CC2)CC1,> 11.4 µM (inactive),-3.67% (inactive),inactive,5.41% (inactive),-8.38% (inactive),–,> 46 µM (inactive),inactive,inactive,–,–,–,5.15% (inactive),0.66,6.81,–,inactive,–
COc1ccccc1-c1nc(NCc2cnc(C)cn2)c2ccccc2n1,> 11.4 µM (inactive),4.95% (inactive),5.01 µM (active),2.11% (inactive),-5.06% (inactive),> 46 µM (inactive),> 46 µM (inactive),inactive,–,inactive,inactive,inactive,7.28% (inactive),6.96,14.2,–,inactive,–
